Experimental findings from PubChem BioAssay (NCI) are described below.

This is part of a sample that, as a whole, favours compounds with a hit. Of some 79,000 tested, about 15% had one in any assay. A number with no mark means an inactive call. The source made the active and inactive calls. No stated cut-off is given here; in the data, active means growth inhibition above about 70%; inactive means the rest.

A short description of assay [1]: NCI Yeast Anticancer Drug Screen. Data for the rad50 strain (AID 155).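 Further: 0% = growth of vehicle-only cultures of the same strain.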 The following applies: S. cerevisiae rad50 strain growth inhibition, active compounds read high. An outline of the steps:
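Vehicle-treated cultures provide the reference for the growth inhibition reported for compound-exposed, repair-deficient yeast.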

Assay [2] in a line: NCI Yeast Anticancer Drug Screen. Data for the mec2-1 strain (AID 157). The following applies: S. cerevisiae mec2-1 strain, active compounds read high. The procedure, abridged: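 Vehicle-treated cultures served as reference for growth inhibition of compound-exposed mec2-1 yeast.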
Assay [3] is described as follows: NCI Yeast Anticancer Drug Screen. Data for the sgs1 mgt1 strain (AID 161).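 Further: 0% = growth of cultures given vehicle only.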 The following applies: S. cerevisiae sgs1 mgt1 strain, active compounds read high. The procedure, abridged: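 Test agents were incubated with a DNA-repair-mutant yeast strain. Growth was then read and compared against vehicle-treated controls.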
The nature of assay [4]: NCI Yeast Anticancer Drug Screen. Data for the cln2 rad14 strain (AID 165).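 Further: 0% = growth equal to vehicle treated cultures.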 The following applies: S. cerevisiae cln2 rad14 strain, active compounds read high. An outline of the steps:
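Each compound was tested on cln2 rad14 yeast. Inhibition of growth was calculated against vehicle-exposed controls.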

Assay [5] in a line: NCI Yeast Anticancer Drug Screen. Data for the bub3 strain (AID 167). The following applies: S. cerevisiae bub3 mutant strain, active compounds read high. The procedure, abridged: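 Mutant yeast screening strain plus compound; vehicle-treated cultures serve as the 0% inhibition reference.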
Assay [6] is described as follows: NCI Yeast Anticancer Drug Screen. Data for the mlh1 rad18 strain (AID 175). The following applies: S. cerevisiae mlh1 rad18 strain growth inhibition, active compounds read high. An outline of the steps:
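Vehicle-treated cultures served as the reference for growth inhibition in a yeast strain carrying DNA damage repair alterations exposed to each compound.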

[7] abbreviates: at 5.0 µM (retest, dose inferred, filed as 0.5).
Setting [8] is: at 50.0 µM (retest, dose inferred, filed as 5.0).

On to `COc1cc(/C=C2\SC(=S)N(/C=C/c3nc4ccccc4[nH]c3=O)C2=O)cc(OC)c1OC`, for which the growth inhibition in assay [1] (setting [7]) is -9%; in assay [1] (setting [8]), 57%; in assay [1] (at 50.0 µM), 8.55%; in assay [2] (setting [7]) it was -10%; in assay [2] (setting [8]) it was 45%; in assay [2] (at 50.0 µM), 14.7%. Besides, the growth inhibition in assay [3] (setting [7]) is -3%; in assay [3] (setting [8]) it was 24%; in assay [3] (at 50.0 µM), 63.1%; in assay [4] (setting [7]), -29%; in assay [4] (setting [8]), 58%; in assay [4] (at 50.0 µM) it was 34.5%. For the same compound, the growth inhibition is -8% in assay [5] (setting [7]); 44% in assay [5] (setting [8]); -4.8% in assay [5] (at 50.0 µM); 3% in assay [6] (setting [7]); 42% in assay [6] (setting [8]); 55.1% in assay [6] (at 50.0 µM).

For `COc1cc(NCc2ccc3nc(N)nc(N)c3c2C)cc(OC)c1OC` (tested in a mixture with another compound), the growth inhibition is 24% in assay [1] (setting [7]); 54% in assay [1] (setting [8]); 12.3% in assay [1] (at 50.0 µM); 18% in assay [2] (setting [7]); 87% (active) in assay [2] (setting [8]); 51.8% in assay [2] (at 50.0 µM). Further, the growth inhibition is 12% in assay [3] (setting [7]); 31% in assay [3] (setting [8]); 43.2% in assay [3] (at 50.0 µM); 23% in assay [4] (setting [7]); 23% in assay [4] (setting [8]); 2.8% in assay [4] (at 50.0 µM). The growth inhibition is 17% in assay [5] (setting [7]); 24% in assay [5] (setting [8]); 5.05% in assay [5] (at 50.0 µM); 23% in assay [6] (setting [7]); 36% in assay [6] (setting [8]); -45.4% in assay [6] (at 50.0 µM).

Take `CCCCCCCCCCCC[N+]1(CCCCCCCCCCCC)CCCC(C)C1` (stereo not given): the growth inhibition in assay [1] (setting [7]) is 99% (active); in assay [1] (setting [8]), 99% (active); in assay [1] (at 50.0 µM) it was 88.8% (active); in assay [2] (setting [7]), 100% (active); in assay [2] (setting [8]), 94% (active); in assay [2] (at 50.0 µM), 91.3% (active). The growth inhibition in assay [3] (setting [7]) was 100% (active); in assay [3] (setting [8]), 99% (active); in assay [3] (at 50.0 µM), 91.1% (active); in assay [4] (setting [7]) it was 99% (active); in assay [4] (setting [8]), 99% (active); in assay [4] (at 50.0 µM), 88.1% (active). The growth inhibition in assay [5] (setting [7]) is 99% (active); in assay [5] (setting [8]), 99% (active); in assay [5] (at 50.0 µM), 90% (active); in assay [6] (setting [7]), 99% (active); in assay [6] (setting [8]) it was 99% (active); in assay [6] (at 50.0 µM) it was 88.7% (active).

In the case of `CCOC(=O)c1cc(CC)sc1NC(=O)CC(C)=O`, the growth inhibition in assay [1] (setting [7]) is 42%; in assay [1] (setting [8]) it was 58%; in assay [1] (at 50.0 µM), 46%; in assay [2] (setting [7]), 35%; in assay [2] (setting [8]), 53%; in assay [2] (at 50.0 µM) it was 17.9%. Further, the growth inhibition in assay [3] (setting [7]) is 42%; in assay [3] (setting [8]) it was 56%; in assay [3] (at 50.0 µM), 57.2%; in assay [4] (setting [7]), 38%; in assay [4] (setting [8]), 44%; in assay [4] (at 50.0 µM), 59.5%. Also, the growth inhibition in assay [5] (setting [7]) was 44%; in assay [5] (setting [8]), 78% (active); in assay [5] (at 50.0 µM) it was 70.8% (active); in assay [6] (setting [7]), 46%; in assay [6] (setting [8]), 71% (active); in assay [6] (at 50.0 µM) it was 61.1%.

Regarding `OC(c1cc(-c2ccc(Cl)cc2)nc2c(Cl)cccc12)C1CCCCN1` (stereo not given), the growth inhibition is 73% (active) in assay [1] (setting [7]); 93% (active) in assay [1] (setting [8]); 99.8% (active) in assay [1] (at 50.0 µM); 26% in assay [2] (setting [7]); 55% in assay [2] (setting [8]); 99.8% (active) in assay [2] (at 50.0 µM). The growth inhibition in assay [3] (setting [7]) is 93% (active); in assay [3] (setting [8]) it was 100% (active); in assay [3] (at 50.0 µM), 99.9% (active); in assay [4] (setting [7]), 20%; in assay [4] (setting [8]) it was 66%; in assay [4] (at 50.0 µM) it was 99% (active). Besides, the growth inhibition is 28% in assay [5] (setting [7]); 93% (active) in assay [5] (setting [8]); 99.5% (active) in assay [5] (at 50.0 µM); 69% in assay [6] (setting [7]); 88% (active) in assay [6] (setting [8]); 99.5% (active) in assay [6] (at 50.0 µM).

`O=C1C=CC(=O)N1c1ccc(O)cc1`: the growth inhibition was 15% in assay [1] (setting [7]); 94% (active) in assay [1] (setting [8]); 96.3% (active) in assay [1] (at 50.0 µM); 23% in assay [2] (setting [7]); 98% (active) in assay [2] (setting [8]); 98.4% (active) in assay [2] (at 50.0 µM). Besides, the growth inhibition is 18% in assay [3] (setting [7]); 86% (active) in assay [3] (setting [8]); 94.1% (active) in assay [3] (at 50.0 µM); -1% in assay [4] (setting [7]); 98% (active) in assay [4] (setting [8]); 98.3% (active) in assay [4] (at 50.0 µM). Also, the growth inhibition is 4% in assay [5] (setting [7]); 97% (active) in assay [5] (setting [8]); 96.8% (active) in assay [5] (at 50.0 µM); 11% in assay [6] (setting [7]); 98% (active) in assay [6] (setting [8]); 91.8% (active) in assay [6] (at 50.0 µM).

In the case of `Oc1c(Cl)cc(Cl)cc1C(c1cc(Cl)cc(Cl)c1O)C(Cl)(Cl)Cl`, the growth inhibition in assay [1] (setting [7]) was -2%; in assay [1] (setting [8]), 99% (active); in assay [1] (at 50.0 µM), 99% (active); in assay [2] (setting [7]), 0%; in assay [2] (setting [8]), 100% (active); in assay [2] (at 50.0 µM), 99.5% (active). Besides, the growth inhibition is -4% in assay [3] (setting [7]); 99% (active) in assay [3] (setting [8]); 99.5% (active) in assay [3] (at 50.0 µM); -2% in assay [4] (setting [7]); 97% (active) in assay [4] (setting [8]); 98.7% (active) in assay [4] (at 50.0 µM). In addition, the growth inhibition in assay [5] (setting [7]) is -2%; in assay [5] (setting [8]) it was 99% (active); in assay [5] (at 50.0 µM) it was 99.2% (active); in assay [6] (setting [7]), 0%; in assay [6] (setting [8]), 99% (active); in assay [6] (at 50.0 µM), 99.2% (active).

Consider `C=C(CO)C(=O)OC1CC(=C)C2CC(O)C(C)C2C2OC(=O)C(=C)C12` (stereo not given), for which the growth inhibition is 20% in assay [1] (setting [7]); 97% (active) in assay [1] (setting [8]); 86.7% (active) in assay [1] (at 50.0 µM); 15% in assay [2] (setting [7]); 98% (active) in assay [2] (setting [8]); 52.5% in assay [2] (at 50.0 µM). Further, the growth inhibition is 10% in assay [3] (setting [7]); 97% (active) in assay [3] (setting [8]); 92.5% (active) in assay [3] (at 50.0 µM); 13% in assay [4] (setting [7]); 89% (active) in assay [4] (setting [8]); 32.4% in assay [4] (at 50.0 µM). Also, the growth inhibition in assay [5] (setting [7]) was 9%; in assay [5] (setting [8]) it was 97% (active); in assay [5] (at 50.0 µM), 79.4% (active); in assay [6] (setting [7]), 26%; in assay [6] (setting [8]), 98% (active); in assay [6] (at 50.0 µM) it was 87.7% (active).

For the compound `O=[N+]([O-])C=C(c1ccccc1)c1ccccc1`, the growth inhibition is -23% in assay [1] (setting [7]); 93% (active) in assay [1] (setting [8]); 96.8% (active) in assay [1] (at 50.0 µM); -12% in assay [2] (setting [7]); 89% (active) in assay [2] (setting [8]); 87.8% (active) in assay [2] (at 50.0 µM). In addition, the growth inhibition in assay [3] (setting [7]) was 7%; in assay [3] (setting [8]), 86% (active); in assay [3] (at 50.0 µM), 77.8% (active); in assay [4] (setting [7]) it was -20%; in assay [4] (setting [8]) it was 63%; in assay [4] (at 50.0 µM), 76.8% (active). Also, the growth inhibition is -1% in assay [5] (setting [7]); 90% (active) in assay [5] (setting [8]); 88% (active) in assay [5] (at 50.0 µM); -12% in assay [6] (setting [7]); 94% (active) in assay [6] (setting [8]); 93.2% (active) in assay [6] (at 50.0 µM).

For `CN(C)CCN(C)CC(C)(C)C(=O)/C=C/c1ccc(Cl)c(Cl)c1`, the growth inhibition in assay [1] (setting [7]) was 13%; in assay [1] (setting [8]) it was 99% (active); in assay [1] (at 50.0 µM), 96.8% (active); in assay [2] (setting [7]), 4%; in assay [2] (setting [8]), 99% (active); in assay [2] (at 50.0 µM) it was 78.1% (active). The growth inhibition in assay [3] (setting [7]) was 6%; in assay [3] (setting [8]), 99% (active); in assay [3] (at 50.0 µM), 56.2%; in assay [4] (setting [7]), -3%; in assay [4] (setting [8]), 98% (active); in assay [4] (at 50.0 µM), 8.2%. Moreover, the growth inhibition was 6% in assay [5] (setting [7]); 99% (active) in assay [5] (setting [8]); 92.5% (active) in assay [5] (at 50.0 µM); 8% in assay [6] (setting [7]); 99% (active) in assay [6] (setting [8]); 70.5% (active) in assay [6] (at 50.0 µM).
